Measurements taken from PubChem BioAssay.
Activity calls are given as the source filed them. Unless noted, how the calls were made is not given here.

Columns and labels:
[1] = resazurin metabolic signal in HepG2 cells – cell-based, resazurin fluorescence, 24 h, PK04 Diversity Set, profiling panel (AID 1172); settings: HepG2 viability, higher = more signal
[2] = budding yeast growth changes without added modifier – OD600, strain BY4716, 24 h, basal condition, primary screen (AID 1173); settings: S. cerevisiae BY4716 growth, OD600, 24 h; higher = more signal, called active from +8 up or from −8 down
[3] = viability profiling in MM1S myeloma cells – cell-based, resazurin fluorescence, basal, 24 h, PK04 Diversity Set, profiling panel (AID 1174); settings: higher = more signal, called active from +8 up or from −8 down;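 further: MM1S multiple myeloma cell line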
[4] = target: Dihydroorotate dehydrogenase (quinone), mitochondrial (Plasmodium falciparum (isolate 3D7)) (UniProt Q08210); assay: inhibition of P. falciparum DHODH – biochemical, C-terminal His tag, absorbance 600 nm, primary screen (AID 1175); settings: PfDHODH enzyme, DCIP absorbance 600 nm; higher = more signal, called active from +8 up or from −8 down;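 further: recombinant parasite enzyme with a five histidine tag at its C terminus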
[5] = inhibition of PAO1 biofilm formation – strain PAO1, LB-PBS medium, absorbance 600 nm, primary screen (AID 1176); settings: P. aeruginosa PAO1 growth/biofilm, A600, 12 h; higher = more signal
[6] = growth modulation of vineyard yeast isolate – strain RM11-1a, OD600, basal, 24 h, primary screen (AID 1177);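 further: cultures grown under basal conditions with no added stressor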; settings: S. cerevisiae RM11-1a growth, OD600, 24 h; higher = more signal, called active from +8 up or from −8 down
[7] = growth of efflux-deficient E. coli DRC39 – strain DRC39, OD650, 24 h, E. coli filamentation inducers, primary screen (AID 1178);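 further: growth measured as culture turbidity by optical density at 650 nm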; settings: E. coli DRC39 acrAB, higher = more signal, called active from +8 up or from −8 down
[8] = growth of efflux-deficient E. coli DRC39 – strain DRC39, OD650, 48 h, E. coli filamentation inducers, primary screen (AID 1179);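 further: screen aims at cell division blockers that make cells filament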; settings: E. coli DRC39 delta-acrAB growth, higher = more signal, called active from +8 up or from −8 down
[9] = viability profiling in RPMI8226 myeloma cells – cell-based, resazurin fluorescence, basal, 24 h, PK04 Diversity Set, profiling panel (AID 1180); settings: higher = more signal;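 further: RPMI8826 multiple myeloma cell line at 5000 cells per well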
[10] = target: E3 ubiquitin-protein ligase XIAP (Homo sapiens) (UniProt P98170); assay: small molecules binding XIAP protein – biophysical, small-molecule microarray, fluorescence 635 nm, primary screen (AID 1181); settings: higher = more signal;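 further: score merges 667 nm emission and signal to noise over triplicate slides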
[11] = system: XIP peptide (Xip251-270) binding; assay: XIP fragment 251-270 binding compounds – biochemical, small-molecule microarray, fluorescence 635/667 nm, 0.1 µg/mL protein, primary screen (AID 1182); settings: fluorescent protein binding, 635 nm, higher = more signal, called active from +8 up or from −8 down
[12] = system: XIP peptide (Xip251-270); assay: compounds binding XIP fragment 251-270 – biochemical, small-molecule microarray, fluorescence 635/667 nm, 0.5 µg/mL protein, primary screen (AID 1183); settings: fluorescence 635 nm, higher = more signal
[13] = blood-stage malaria parasite viability loss – strain 3D7, DAPI fluorescence, 100 nL, primary screen (AID 1184);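 further: parasites grown inside human red blood cells in medium with human serum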; settings: P. falciparum 3D7 growth, 3 d, higher = more signal
[14] = target: Homeobox protein Hox-A13 (Mus musculus) (UniProt Q62424); assay: disruptors of Hoxa13 oligonucleotide interaction – biochemical, fluorescence polarization, labeled oligonucleotide, primary screen (AID 1185); settings: Hoxa13:DNA binding, 15 min, higher = more signal, called active from +8 up or from −8 down
[15] = blockers of DNA damage checkpoint Chk1 activation – imaging, HeLa, hydroxyurea, phospho-Chk1 antibody, percent positive cells, primary screen (AID 1186); settings: hydroxyurea-induced phospho-Chk1 immunofluorescence imaging, higher = more signal
[16] = blockers of DNA damage checkpoint Chk1 activation – imaging, HeLa, hydroxyurea, phospho-Chk1 nuclear intensity, primary screen (AID 1187); settings: hydroxyurea-induced phospho-Chk1 immunofluorescence imaging, higher = more signal

Sequence of Homeobox protein Hox-A13 (Mus musculus) (Q62424 whole entry, looked up): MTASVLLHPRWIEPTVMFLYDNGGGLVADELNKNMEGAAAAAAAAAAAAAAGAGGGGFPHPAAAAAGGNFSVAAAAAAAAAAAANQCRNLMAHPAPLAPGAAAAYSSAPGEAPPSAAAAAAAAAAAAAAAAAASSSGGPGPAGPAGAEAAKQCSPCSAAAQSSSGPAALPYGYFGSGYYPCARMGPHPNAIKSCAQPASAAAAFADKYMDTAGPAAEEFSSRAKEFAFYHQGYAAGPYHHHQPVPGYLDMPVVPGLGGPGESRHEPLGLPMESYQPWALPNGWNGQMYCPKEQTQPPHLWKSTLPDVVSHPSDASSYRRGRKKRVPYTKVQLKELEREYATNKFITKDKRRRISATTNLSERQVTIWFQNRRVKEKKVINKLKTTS
Sequence of Dihydroorotate dehydrogenase (quinone), mitochondrial (Plasmodium falciparum (isolate 3D7)) (Q08210 whole entry, looked up): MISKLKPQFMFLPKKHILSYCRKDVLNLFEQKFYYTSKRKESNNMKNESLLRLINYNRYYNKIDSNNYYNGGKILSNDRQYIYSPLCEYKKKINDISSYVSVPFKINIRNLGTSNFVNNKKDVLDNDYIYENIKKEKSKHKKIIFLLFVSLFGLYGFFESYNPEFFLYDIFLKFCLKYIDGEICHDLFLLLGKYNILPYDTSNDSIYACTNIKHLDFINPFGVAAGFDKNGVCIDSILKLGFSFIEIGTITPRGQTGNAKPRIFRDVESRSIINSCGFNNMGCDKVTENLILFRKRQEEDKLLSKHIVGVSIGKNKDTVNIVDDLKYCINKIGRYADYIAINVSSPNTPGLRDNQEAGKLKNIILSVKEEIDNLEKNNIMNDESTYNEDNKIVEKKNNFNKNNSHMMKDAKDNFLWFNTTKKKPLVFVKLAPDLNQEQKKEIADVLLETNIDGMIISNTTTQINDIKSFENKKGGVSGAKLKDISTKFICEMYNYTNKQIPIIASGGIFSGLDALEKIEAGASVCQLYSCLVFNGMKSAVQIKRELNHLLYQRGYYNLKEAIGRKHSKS
Sequence of E3 ubiquitin-protein ligase XIAP (Homo sapiens) (P98170 whole entry, looked up, the tested form may be a part): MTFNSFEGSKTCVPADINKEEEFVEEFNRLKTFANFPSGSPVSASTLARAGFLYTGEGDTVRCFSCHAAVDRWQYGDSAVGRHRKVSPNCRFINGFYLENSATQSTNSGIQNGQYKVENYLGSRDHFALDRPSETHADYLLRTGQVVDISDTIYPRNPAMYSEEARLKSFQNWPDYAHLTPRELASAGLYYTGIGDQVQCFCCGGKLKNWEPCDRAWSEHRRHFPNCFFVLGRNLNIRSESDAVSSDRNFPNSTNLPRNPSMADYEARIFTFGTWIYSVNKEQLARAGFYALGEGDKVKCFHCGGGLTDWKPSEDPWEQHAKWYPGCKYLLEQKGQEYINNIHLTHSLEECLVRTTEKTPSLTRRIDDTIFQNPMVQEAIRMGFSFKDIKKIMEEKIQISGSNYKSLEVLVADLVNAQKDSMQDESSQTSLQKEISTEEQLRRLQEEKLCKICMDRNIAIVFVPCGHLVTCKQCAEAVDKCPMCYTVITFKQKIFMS

| SMILES | z-score [1] | z-score [2] | z-score [3] | composite z-score [4] | z-score [5] | z-score [6] | z-score [7] | z-score [8] | z-score [9] | composite z-score [10] | composite z-score [11] | composite z-score [12] | z-score [13] | z-score [14] | z-score [15] | z-score [16] |
| --- | --- | --- | --- | --- | --- | --- | --- | --- | --- | --- | --- | --- | --- | --- | --- | --- |
| Cc1ccc(F)cc1S(=O)(=O)N[C@@H]1CCN(Cc2ccc(OC(C)C)cc2)C1 | -0.917 | -8.98 (active) | -2.09 (inactive) | -0.0588 (inactive) | -0.225 (inactive) | 0.652 (inactive) | -20 (active) | -19.8 (active) | -0.945 | -0.0794 | -0.46 (inactive) | -0.701 | -0.85 | -5.27 (inactive) | 0.239 (inactive) | 1.54 (inactive) |
| O=C1O[C@@H](c2ccccc2)[C@@H](c2ccccc2)N2[C@@H](c3ccccc3OCCO)[C@]3(C(=O)Nc4ccc(C#CCCO)cc43)[C@@H](C(=O)Nc3nc4ccccc4s3)[C@H]12 | -0.0116 | 0.282 (inactive) | -0.095 (inactive) | -0.176 (inactive) | 0.986 (inactive) | 2.39 (inactive) | -0.233 (inactive) | 0.695 (inactive) | -0.226 | -0.145 | 0.767 (inactive) | 0.698 | -2.14 | -2.2 (inactive) | -0.0607 (inactive) | 0.0274 (inactive) |
| COc1cc2c(cc1OC)CN(C(=O)[C@H]1[C@@H]3C(=O)O[C@@H](c4ccccc4)[C@@H](c4ccccc4)N3[C@@H](c3ccc(OCCO)cc3)[C@]13C(=O)Nc1ccc(C#CC4(O)CCCCCC4)cc13)CC2 | 0.0686 | 1.19 (inactive) | 0.122 (inactive) | -0.143 (inactive) | 2.91 (inactive) | 3.28 (inactive) | 0.457 (inactive) | 1.25 (inactive) | 0.378 | -0.0011 | 0.63 (inactive) | 0.803 | -1.88 | 2.98 (inactive) | -0.647 (inactive) | -1.2 (inactive) |
| O=C(N1CCCCC1)[C@@]1(Cc2ccccc2)COC(c2ccc(OCCCO)cc2)=N1 | 0.271 | -5.06 (inactive) | -0.949 (inactive) | -0.447 (inactive) | 0.258 (inactive) | 2.13 (inactive) | 0.401 (inactive) | 0.0519 (inactive) | 0.482 | 0.284 | 1.07 (inactive) | 0.819 | -1.77 | -5.09 (inactive) | -0.542 (inactive) | -0.344 (inactive) |
| COc1ccc(CCNC(=O)[C@@]2(Sc3ccc(C)cc3)CC(=O)N(Cc3cc(C(F)(F)F)cc(C(F)(F)F)c3)[C@@H]2c2ccc(CO)cc2I)cc1 | 0.872 | -3.6 (inactive) | -2.46 (inactive) | -0.988 (inactive) | 0.723 (inactive) | -1.33 (inactive) | 0.232 (inactive) | 0.214 (inactive) | -1.61 | -0.291 | 0.439 (inactive) | 0.858 | 0.725 | -2.57 (inactive) | 0.261 (inactive) | 0.688 (inactive) |
| COc1ccc([Si](C)(C)[C@H]2[C@H](CCn3cc(CCO)nn3)O[C@@]3(C(=O)N(Cc4ccc(N5C(=O)c6cccc7cccc5c67)cc4)c4ccccc43)[C@@H]2C)cc1 | -2.42 | 0.0502 (inactive) | -5.99 (inactive) | -1.14 (inactive) | 0.519 (inactive) | 1.66 (inactive) | 0.528 (inactive) | 0.251 (inactive) | -5.65 | 0.0636 | 0.146 (inactive) | 0.625 | -2.28 | -3.7 (inactive) | -0.771 (inactive) | -0.923 (inactive) |
| CC(C)C(CO)N1C(=O)[C@]2(C)C3C(=O)OCCC/C=C\[C@H]3OC23C=CCN(c2ccc(Cl)cc2)C(=O)[C@@H]13 (stereo not given in full) | -0.575 | 0.0095 (inactive) | -0.581 (inactive) | -1.04 (inactive) | -0.36 (inactive) | -0.3 (inactive) | -0.391 (inactive) | -0.261 (inactive) | -0.713 | 0.117 | 0.172 (inactive) | 0.146 | 0.775 | -6.76 (inactive) | -0.199 (inactive) | -0.181 (inactive) |
| C=CC[C@@]1(C(=O)O)N=C(c2ccc(OCCCO)cc2)O[C@@H]1c1ccccc1 | 1.53 | -1.07 (inactive) | 0.753 (inactive) | 0.977 (inactive) | -0.568 (inactive) | 0.0596 (inactive) | -0.0277 (inactive) | 1.2 (inactive) | 1.4 | 0.559 | 0.759 (inactive) | 0.994 | -0.441 | -4.13 (inactive) | -0.106 (inactive) | -0.0411 (inactive) |
| COC(=O)[C@@]1(Cc2ccccc2)[C@H]2c3cc(C(=O)N4CCCC4)[nH]c3C[C@H]2CN1C(=O)c1ccccc1 | -0.6 | 0.146 (inactive) | -0.89 (inactive) | -0.171 (inactive) | 0.026 (inactive) | 0.198 (inactive) | -0.79 (inactive) | -0.548 (inactive) | -0.183 | -0.247 | 0.282 (inactive) | 0.659 | -0.0756 | -1.8 (inactive) | 1.1 (inactive) | 1.21 (inactive) |
| O=C(CS)NCCCCCCNC(=O)[C@H]1C[C@H]2C(=O)N[C@@H](Cc3ccccc3)C(=O)N2[C@H]1c1cccc(OCCO)c1 | -0.351 | 0.765 (inactive) | -0.453 (inactive) | -0.439 (inactive) | 0.889 (inactive) | 0.765 (inactive) | -0.0049 (inactive) | 0.57 (inactive) | -0.614 | 0.316 | 0.168 (inactive) | 0.825 | 0.107 | -1.03 (inactive) | -0.0078 (inactive) | 0.671 (inactive) |
